The values below come from PubChem BioAssay AID624330 (Southern Research Specialized Biocontainment Screening …, 2012).

Screen size: about 340,000 compounds; about 2,100 (0.62%) were called active.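 Rule for the calls: active = first-screen hits whose inhibition reached a set limit at any dose in the follow-up dose series; inconclusive = inhibition above the set first-screen limit but never retested; inactive = the rest.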 These entries were drawn from the full list. Measured potencies and affinities stand elsewhere.

In the assay the target is Rac GTPase-activating protein 1 (Homo sapiens) (UniProt Q9H0H5). Briefly: blockers of MgcRacGAP-driven Rac1 GTP hydrolysis – biochemical, ADP Hunter fluorescence, primary and confirmatory, confirmation (AID 624330).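 Note: fluorescence reports GDP produced by GAP-driven GTP hydrolysis.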 The following applies: MgcRacGAP-stimulated Rac1 GTP hydrolysis, at 30 µM, stronger effect = higher value, GST-tagged Rac1 F28L mutant substrate.
Rac GTPase-activating protein 1 (Homo sapiens), sequence (Q9H0H5 whole entry, looked up): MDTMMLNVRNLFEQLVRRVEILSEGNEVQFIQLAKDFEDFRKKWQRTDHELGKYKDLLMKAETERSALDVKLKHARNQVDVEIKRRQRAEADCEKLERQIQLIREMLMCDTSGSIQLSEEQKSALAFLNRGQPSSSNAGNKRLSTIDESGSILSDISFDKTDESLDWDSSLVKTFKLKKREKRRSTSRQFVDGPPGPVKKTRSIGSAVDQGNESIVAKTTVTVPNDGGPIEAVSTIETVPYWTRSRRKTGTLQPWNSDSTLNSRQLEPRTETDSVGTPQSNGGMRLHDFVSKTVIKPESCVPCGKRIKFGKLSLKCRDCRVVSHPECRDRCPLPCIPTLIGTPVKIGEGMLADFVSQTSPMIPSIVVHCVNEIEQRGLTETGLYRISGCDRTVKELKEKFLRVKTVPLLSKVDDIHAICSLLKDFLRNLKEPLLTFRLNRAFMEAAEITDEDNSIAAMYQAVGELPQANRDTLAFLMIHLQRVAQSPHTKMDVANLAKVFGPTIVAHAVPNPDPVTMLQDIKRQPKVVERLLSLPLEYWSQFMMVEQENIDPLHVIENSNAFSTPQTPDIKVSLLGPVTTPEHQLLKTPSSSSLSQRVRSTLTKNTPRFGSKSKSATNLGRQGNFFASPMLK
On to `CN(C)C(CNC(=O)C1CC(=O)N(Cc2ccccc2)C1)c1ccccc1` (stereo not given), for which the inhibition was 5.5% (inactive).
For `CC(C)C[C@@]12C(=O)N(c3cccc(Cl)c3)C(=O)N1[C@H](c1ccc(Br)cc1)[C@@H]1C(=O)N(C(C)(C)C)C(=O)[C@@H]12`, the inhibition was -10.5% (inactive).
Consider `CCn1ccnc1CN(C)C(=O)CCc1nnc(CCCc2ccccc2)o1`, for which the inhibition was -6.18% (inactive).
The figure for `CCCc1cc(-n2ccnc2)n2c(nc3ccccc32)c1C#N` is -0.61% (inactive); for `CCCc1cc(-n2cnc3ccccc32)n2c(nc3ccccc32)c1C#N` it is 11% (inactive); for `COc1ccc(Br)c(C(=O)OCC(=O)NC2CCCCCC2)c1` it is 8.08% (inactive).
Turning to `CCCCN1C(=O)C(CC(=O)NCCc2ccccn2)CC(C(=O)N2CCOCC2)=C1C` (stereo not given), the inhibition is 11.8% (inactive).
To `CN(c1ccc(C(=O)Nc2ccccc2C(F)(F)F)cc1)S(C)(=O)=O` belongs 5.77% (inactive); to `Cc1cc(C)n(C(=O)c2ccc(Cn3nc(C)c(Br)c3C)o2)n1`, 4.85% (inactive).
Regarding `Nc1c(C(=O)N2CCOCC2)sc(=S)n1-c1ccccc1`, the inhibition was 11.6% (inactive).
For the molecule `Nc1c(C(=O)N2CCCCC2)sc(=S)n1-c1ccccc1`, the inhibition is 10.5% (inactive).
With `NC(=O)c1ccccc1NC(=O)C1CCCO1` (stereo not given), the inhibition was 5.38% (inactive).
Turning to `C/C(O)=C(\C#N)c1nc2ccccc2[nH]1`, the inhibition is 6.3% (inactive).
Consider `C/C(O)=C(/C#N)c1nc2ccccc2[nH]1`, for which the inhibition is 9.91% (inactive).
Regarding `CCc1cccc(C)c1NC(=O)CC(C)(C)CC(=O)O`, the inhibition is -15.4% (inactive).
The figure for `Cc1ccc(N/N=C(\C#N)C(N)=S)cc1C` is 14.2% (inactive); for `COc1ccc(CC(=O)Nc2cc(S(=O)(=O)N3CCOCC3)ccc2N2CCCC2)cc1` it is -0.25% (inactive); for `Cc1ccc(NC(=O)CNCC2CCCCC2)cc1S(=O)(=O)N(C)C` it is 28.9% (inactive).
The figure for `CCN(CC)S(=O)(=O)c1ccc(NC(=O)CNC2CCCCC2)cc1` is 31.5% (inactive).
Take `CCN(CC)S(=O)(=O)c1cccc(NC(=O)CN(C)C2CCCCC2)c1`: the inhibition was -0.2% (inactive).
Regarding `CN(C)S(=O)(=O)c1cccc(NC(=O)CCCC2CCCCC2)c1`, the inhibition was 4.27% (inactive).
With `COc1ccc(S(=O)(=O)Nc2ccccc2C(=O)N2CCOCC2)cc1OC`, the inhibition was 3.41% (inactive).
The figure for `COc1ccc(CCNC(=O)C(C)SCC(=O)Nc2ccc(F)cc2)cc1` (stereo not given) is 6.87% (inactive); for `Cc1cc([N+](=O)[O-])nn1CC(=O)Nc1nc2ccccc2s1` it is 6.23% (inactive).
The figure for `COc1ccccc1C(=O)N/N=C(\C)c1ccc(NC(=O)Cc2ccccc2)cc1` is 7.02% (inactive); for `C/C(=N\NC(=O)C(O)(c1ccccc1)c1ccccc1)c1ccc(NC(=O)CCCC(=O)O)cc1` it is 7.64% (inactive); for `COc1ccc(/C(C)=N/NC(=O)c2ccncc2)cc1` it is 4.26% (inactive).
Take `COc1cccc(C(=O)N/N=C(\C)c2ccc(NC(=O)Cc3ccccc3)cc2)c1OC`: the inhibition was 10.3% (inactive).
In the case of `COc1ccc(/C(C)=N/NC(=O)Cc2c(C)nc(C)[nH]c2=O)cc1`, the inhibition is -5.47% (inactive).
To `COc1cc(C(=O)O)ccc1O` belongs 9.79% (inactive).
In the case of `COc1ccc(/C(C)=N/NC(=O)c2ccncc2)cc1[N+](=O)[O-]`, the inhibition is 3.87% (inactive).
To `COc1ccccc1OCC(=O)N/N=C(\C)c1ccc2ccccc2c1` belongs 5.4% (inactive); to `Cc1ccccc1N1CCN(C2=NC(=O)/C(=C/c3cn[nH]c3-c3ccccc3)S2)CC1`, -0.05% (inactive).
To `CC(=O)N1c2ccc(S(=O)(=O)N3CCCCC3)cc2CC1C(=O)NCc1ccc(N(C)C)cc1` (stereo not given) belongs 3.76% (inactive).
On to `Fc1ccc(CNC(=S)NCc2ccc(F)cc2)cc1`, for which the inhibition was -6.74% (inactive).
As for `CCNC(=S)N(Cc1cccs1)Cc1cc2cc(OCC)ccc2[nH]c1=O`, the inhibition is 9.83% (inactive).
To `COc1ccc(OCCOCCOc2ccc(C)cc2[N+](=O)[O-])cc1` belongs 4.97% (inactive); to `Cc1cnc(C(=O)OC(C(=O)c2c[nH]c3ccccc23)c2ccccc2)cn1` (stereo not given), 10% (inactive).
With `C=C1/C=C(\C)C(C)(O)CC(O)CC(=O)C(O)C(O)C(C)CC(C)OC(=O)/C(C)=C/CC/C=C/C(OC)C(O)CC(C)C1` (stereo not given), the inhibition is 9.68% (inactive).
To `COc1cc(CN2CCCC(CO)(Cc3ccccc3C)C2)cc2c1OCO2` (stereo not given) belongs 1.83% (inactive); to `O=C(Nc1cc(Br)ccc1O)c1cc(-c2ccco2)on1`, 8.94% (inactive).
The figure for `Brc1cccc(OCCN2CCCCC2)c1` is 17.4% (inactive).
The figure for `Brc1ccc(OCCOCCN2CCOCC2)cc1` is 4.13% (inactive); for `Clc1cccc(OCCN2CCOCC2)c1` it is 10.7% (inactive).
For `Brc1ccc(OCCN2CCOCC2)cc1`, the inhibition was 28.6% (inactive).
As for `O=C(/C=C/c1cccc([N+](=O)[O-])c1)OCC(=O)N1CCN(C(=O)c2ccco2)CC1`, the inhibition was 4.32% (inactive).
The figure for `COc1cc(/C=C/C(=O)OCC(=O)N2CCCc3ccccc32)ccc1OC(F)F` is 1.81% (inactive); for `COc1ccc(/C=N/OCC(=O)N2CC3(C)CC2CC(C)(C)C3)cc1OC` (stereo not given) it is 4.24% (inactive).
Consider `COc1ccccc1OCC(=O)N1CC2(C)CC1CC(C)(C)C2` (stereo not given), for which the inhibition is 8.14% (inactive).
For `COc1ccccc1C(=O)OCC(=O)N1CCC(Cc2ccccc2)CC1`, the inhibition is 6.97% (inactive).
Take `COc1cc(/C=C/C(=O)OCC(=O)N2CCCc3ccccc32)ccc1OCC#N`: the inhibition was 6.56% (inactive).
In the case of `COc1cccc(OC)c1C(=O)OCC(=O)N1CCC(Cc2ccccc2)CC1`, the inhibition was -0.57% (inactive).
The figure for `CCOC(=O)/C=C/C(=O)OCC(=O)N1CCN(C(=O)c2ccco2)CC1` is 8.47% (inactive); for `Cc1ccc(-c2ccc(=O)n(CC(=O)NCCN(CC(C)C)CC(C)C)n2)cc1` it is 8.51% (inactive); for `O=C1C(CO)C(CO)C(CO)C1CO` (stereo not given) it is -2.59% (inactive).
The figure for `CNCCCc1[nH]nc(N)c1C#N` is 9.11% (inactive); for `CCN(CC(=O)Nc1c(F)cccc1F)C(=O)c1cn2ccccc2n1` it is 2.69% (inactive).
In the case of `Cc1ccn2cc(CCNC(=O)c3ccc(Br)o3)nc2c1`, the inhibition was 13.4% (inactive).
The figure for `O=S(=O)(CCc1nc2ccccc2s1)c1ccc2ccccc2c1` is 18.8% (inactive); for `CCN(CC)S(=O)(=O)c1ccc(NN)nc1` it is -5.75% (inactive); for `COc1cc(/C=C/C(=O)OCC(=O)N2CCCC2)cc(OC)c1OC` it is 4.39% (inactive).
The figure for `COc1cc(/C=C/C(=O)OCC(=O)N2CCN(S(=O)(=O)c3ccc(C)cc3C)CC2)ccc1OC(F)F` is 5.89% (inactive); for `COc1ccc(/C=C/C(=O)OCC(=O)N2CCCCCC2)cc1OC` it is 0.54% (inactive).
The figure for `COc1ccc(/C=C/C(=O)OCC(=O)N2CCN(S(=O)(=O)c3ccc(C)cc3C)CC2)cc1OC` is -0.78% (inactive); for `COc1cc(C(=O)O)nc(OC)n1` it is 0.97% (inactive).
For `CCOC(=O)c1nn(-c2ccc(Cl)cc2)c(=O)c(C#N)c1C`, the inhibition was 5.44% (inactive).
With `O=C(O)CNC(=O)c1ccc(Oc2c(F)c(F)c(Oc3ccc(C(=O)NCC(=O)O)cc3)c(F)c2F)cc1`, the inhibition was -1.5% (inactive).
To `O=S(=O)(O)c1nnc2sc3ccccc3n12` belongs 7.48% (inactive); to `N#CCSc1nnc2sc3ccccc3n12`, 5.4% (inactive); to `O=S(=O)(Cc1ccccc1)N1CCN(Cc2ccc3c(c2)OCO3)CC1`, 4.33% (inactive).
For `Cc1cccc(NC(=O)C2C3C=CC(C4CC34)C2C(=O)O)c1` (stereo not given), the inhibition is 10% (inactive).
In the case of `Cc1nc2ncnn2c(C)c1Cc1cccc(C(F)(F)F)c1`, the inhibition was 5.74% (inactive).
As for `CC1Cc2ccccc2N1C(=O)CNc1ccccc1N1CCCCC1` (stereo not given), the inhibition is -0.46% (inactive).
The figure for `CCCCNC(=O)N1c2ccccc2CC1C` (stereo not given) is 1.84% (inactive); for `Cc1cc(N2C(=O)C(O)=C(C(=O)c3cc4ccccc4o3)C2c2ccc(Cl)cc2)no1` (stereo not given) it is -5.51% (inactive).
The figure for `O=[N+]([O-])c1ccccc1NS(=O)(=O)c1ccccc1` is 0.32% (inactive); for `O=c1cc[nH]c2c1ccc1c(=O)cc[nH]c12` it is 10.4% (inactive).
To `Cc1ccc2[nH]ccc(=O)c2c1` belongs 10.1% (inactive).
With `CC1CCC2(CC1)NC(=O)N(CC(=O)N1CC(C)CC(C)C1)C2=O` (stereo not given), the inhibition is 3.96% (inactive).
In the case of `CCc1ccc2c(c1)C(c1ccc([N+](=O)[O-])cc1)=NNC(c1ccc(C)cc1)=N2`, the inhibition is 11% (inactive).
Take `Cc1ccc(/C=N/Nc2cccc(C(=O)O)c2)s1`: the inhibition is 27.8% (inactive).
Turning to `Cc1ccc(/C=N/Nc2ccc(F)cc2)s1`, the inhibition was 8.64% (inactive).
As for `O=C(O)c1cc(N/N=C/c2ccncc2)ccc1Cl`, the inhibition is -1.57% (inactive).
For the molecule `CSc1ccc(/C=N/Nc2ccc(Cl)c(C(=O)O)c2)cc1`, the inhibition was 5.85% (inactive).
The figure for `CC1=NN(c2ccc(Cl)c(C(=O)O)c2)C(=O)C1` is 14.9% (inactive).
The figure for `CCOC(=O)c1ccc(N2N=C(C)/C(=C/C=C/c3ccco3)C2=O)cc1` is 3.99% (inactive).
The figure for `CC1=NN(c2ccc(C(=O)OC(C)C)cc2)C(=O)/C1=C\C=C\c1ccco1` is 3.71% (inactive); for `O=C1NN(c2ccc(F)cc2)C(=O)/C1=C\C=C\c1ccco1` it is 8.7% (inactive); for `O=C(C1=C(O)C(=O)N(CCN2CCOCC2)C1c1cccc(Br)c1)c1cc2ccccc2o1` (stereo not given) it is 4.64% (inactive).
Consider `C=CCC[C@@H](Cc1ccc(F)cc1)C(=O)OC[C@@H](Cc1c[nH]c2ccccc12)NC(=O)[C@@H](CC=C)CC(=O)N[C@H](CO)Cc1ccccc1`, for which the inhibition is 11.1% (inactive).
As for `CCN(CC)C1CCN(C(=O)c2cc(COc3cccc4cccnc34)on2)C1` (stereo not given), the inhibition was -5.07% (inactive).
In the case of `COC(=O)C(NC(C)=O)(Nc1ccc(C)cn1)C(F)(F)F` (stereo not given), the inhibition was -9.84% (inactive).
`O=[N+]([O-])c1ccccc1CN1CCN(Cc2ccccn2)CC1`: the inhibition is 28.6% (inactive).
The figure for `COc1cc(CN2CCC(C(=O)NC(C)(C)C)CC2)ccc1OCc1ccccc1` is 29.2% (inactive); for `CCOC(=O)c1cc(CC)sc1NC(=O)Cc1ccsc1` it is 14.6% (inactive).

As a reminder, the inhibition is the relative decrease from the control value, in per cent.
